Shiga inhibitor – A qHTS for Small Molecule Inhibitors of Shiga Toxin; 290,000 tested, 9.2% active; Vero cells, Shiga toxin protein synthesis inhibition reporter; inhibition, % at 38.7 µM; in the data active = inhibition mostly above about 28%, no sharp cut-off; inactive = mostly below about 43%; note: 0% is about no effect
Lassa entry inh – qHTS for Inhibitors of binding or entry into cells for Lassa Virus; Potency, µM (doses to about 37.9 µM), for inactives: at the highest dose activity change, negative = inhibition, usual class: inhibitors; 300,000 tested, 1.2% active; Lassa virus pseudotype entry inhibition, cell reporter; calls by dose curve; tested in HEK293 cells; note: potency is the fitted concentration of half-maximal effect; % is set by controls: 0 for no effect and ±100 for the full control effect; nearly all actives have a fitted effect of over 50% in size
Cycloheximide cs – Cycloheximide Counterscreen for Small Molecule Inhibitors of Shiga Toxin; cell reporter, cycloheximide protein synthesis inhibition counterscreen; max response, %; 300,000 tested, 12% active; AID 2314, 2010; in the data active = max response mostly above about 13%, no sharp cut-off; inactive = mostly below about 14%; note: read at 38.3 µM for the half of the compounds with a filed dose; 0% is about no effect
Pf growth 96h – Primary qHTS for delayed death inhibitors of the malarial parasite plastid, 96 hour incubation; 320,000 tested, 6.9% active; P. falciparum luciferase reporter growth, 96 h; Potency, µM (series often up to 28.7 µM), for the others: top-dose activity change, negative = inhibition, usual class: inhibitors; note: potency is the fitted concentration of half-maximal effect; % is set by controls: 0 for no effect and ±100 for the full control effect
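Compounds incubated with erythrocytes infected by luciferase-expressing P. falciparum (2% hematocrit, 0.05% parasitemia final) for 96 hours, 37 C in 5% CO2. Growth inhibition scored as decreased luciferase luminescence.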
MARV entry inh – qHTS for inhibitors of binding or entry into cells for Marburg Virus; 300,000 tested, 1.8% active; Marburg virus pseudotyped entry inhibition, cell reporter; Potency, µM (doses to about 37.8 µM), inactives show at the highest dose activity change, negative = inhibition, hits mostly inhibitors; calls by dose curve; tested in HEK293 cells; note: potency is the fitted concentration of half-maximal effect; % is set by controls: 0 for no effect and ±100 for the full control effect
Pf growth 48h – Primary qHTS for delayed death inhibitors of the malarial parasite plastid, 48 hour incubation | P. falciparum luciferase growth in erythrocytes, 48 h | 310,000 tested, 5.9% active | Potency, µM (top dose mostly 28.7 µM), for inactives: at the highest dose activity change, negative = inhibition, hits mostly inhibitors; note: potency is the fitted concentration of half-maximal effect; % is set by controls: 0 for no effect and ±100 for the full control effect
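Read-out is firefly luciferase luminescence from an integrated reporter in P. falciparum, so falling signal marks reduced parasite growth. Infected erythrocytes were at 2% hematocrit and 0.1% parasitemia (final) in Albumax-supplemented RPMI 1640.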
* marks the source's active call; other numbers are inactive results; [ ] = dose if it differs, or a comment. Rows were chosen to be rich in hits. Some 19% of all compounds tested hit in one or more screens of this group. Unless noted, calls come from the whole dose curve; as a rule, active = well fitted inhibition curve with a large enough effect; inconclusive = small, poorly fitted or top-dose-only effect, or another doubt; inactive = no such curve, though single readings can be large or run the other way.

What do the screens show for `CC1CCCC=CC2CC(O)CC2C(O)/C=C\C(=O)O1` (stereo unspecified)?
MARV entry inh: 0.4µM*

Results for COC(=O)[C@@]1(Cc2ccccc2)[C@@H]2C(=CC(=O)[C@H]2CC(=O)C(=O)N(C)C)CN1C(=O)c1ccccc1 ?
Shiga inhibitor: -21; Lassa entry inh: inconclusive; Cycloheximide cs: -7; Pf growth 96h: 10µM*; MARV entry inh: 21µM*; Pf growth 48h: inconclusive

How did Cc1ccc(S(=O)(=O)NC(=O)NCCCCNC(=O)NS(=O)(=O)c2ccc(C)cc2)cc1 do in these assays?
Shiga inhibitor: -10; Lassa entry inh: 9%; Cycloheximide cs: -4; Pf growth 96h: 13%; MARV entry inh: 14%

Results for COc1ccc(C(=O)NNC(=S)NC(=O)/C=C/c2cccs2)cc1 ?
Shiga inhibitor: 111*; Lassa entry inh: -18%[46.1 µM]; Cycloheximide cs: 37*; Pf growth 96h: 31%; MARV entry inh: 7%[46.1 µM]; Pf growth 48h: 191%

What do the screens show for `Cc1nnc(SCC(=O)c2ccc(C(C)C)cc2)s1`?
Shiga inhibitor: 74*; Lassa entry inh: 12%; Cycloheximide cs: 31*; Pf growth 96h: 10%; MARV entry inh: inconclusive; Pf growth 48h: 32%

What do the screens show for `Cc1nnc(SCc2nnc(-c3ccc(Cl)cc3)o2)n1-c1ccccc1`?
Shiga inhibitor: 34; Lassa entry inh: 2%; Cycloheximide cs: 11; MARV entry inh: 2%; Pf growth 48h: inconclusive

How did O=C(Nc1nccs1)c1cccc(N2C(=O)C3C4C=CC(C4)C3C2=O)c1 (stereo unspecified) do in these assays?
Shiga inhibitor: -3; Lassa entry inh: 11%; Cycloheximide cs: -4; Pf growth 96h: 29%; MARV entry inh: 4%; Pf growth 48h: 9%

What do the screens show for `Cc1cccc(-n2c(C)cc(/C=C3\NC(=O)NC3=O)c2C)c1`?
Shiga inhibitor: 27; Lassa entry inh: inconclusive; Cycloheximide cs: 8; Pf growth 96h: -9%; MARV entry inh: inconclusive; Pf growth 48h: 12%

What do the screens show for `CC(C)(C)OC(=O)N1CCC(c2cc(-c3cccs3)n[nH]2)CC1`?
Shiga inhibitor: 20; Lassa entry inh: inconclusive; Cycloheximide cs: 26*; Pf growth 96h: inconclusive; MARV entry inh: inconclusive; Pf growth 48h: 2%

How did Cc1cc(N2CCOCC2)nc(SCC(=O)c2ccccc2)n1 do in these assays?
Shiga inhibitor: 96*; Lassa entry inh: 19%; Cycloheximide cs: 51*; Pf growth 96h: inconclusive; MARV entry inh: -2%; Pf growth 48h: 47%

Results for O=C1c2cccc([N+](=O)[O-])c2C(=O)N1c1c[nH]c(=O)[nH]c1=O ?
Shiga inhibitor: 30; Lassa entry inh: 27%[46.1 µM]; Cycloheximide cs: 29; Pf growth 96h: inconclusive; MARV entry inh: 4%[46.1 µM]; Pf growth 48h: 33%

Results for O=S(=O)(Nc1ccc(-c2ccc(N3CCCCCC3)nn2)cc1)c1cccc(C(F)(F)F)c1 ?
Lassa entry inh: -19%[46.1 µM]

How did CCN1Cc2c(/C=C/c3ccccc3)nc3ccc(OC)cc3c2N(c2cccc(Cl)c2)C1 do in these assays?
Shiga inhibitor: -4; Cycloheximide cs: 0; Pf growth 96h: 3.3µM*; Pf growth 48h: 2.1µM*

What do the screens show for `CCOC(=O)N1CCN(C(=O)CS(=O)Cc2nc(-c3ccc(OC)c(OC)c3)oc2C)CC1` (stereo unspecified)?
Shiga inhibitor: -3; Cycloheximide cs: -2; Pf growth 96h: inconclusive; Pf growth 48h: 11%

How did Cc1ccc(S(=O)(=O)c2nnn3c2nc(NCc2ccccc2)c2sccc23)cc1 do in these assays?
Lassa entry inh: -4%[46.1 µM]

Results for N/C(=N\OC(=O)c1cc(Cl)ccc1Cl)c1ccccn1 ?
Shiga inhibitor: 64*; Lassa entry inh: 6.5µM*; Cycloheximide cs: 25*; Pf growth 96h: inconclusive; MARV entry inh: 4.1µM*; Pf growth 48h: 158%

Results for Oc1ccccc1CNc1ccc2c(c1)OCCO2 ?
Shiga inhibitor: 67*; Lassa entry inh: 18%[46.1 µM]; Cycloheximide cs: 41*; Pf growth 96h: 70%; MARV entry inh: -10%[46.1 µM]; Pf growth 48h: 144%

What do the screens show for `Cc1ccc(-c2nnc(SCc3nc(N)nc(Nc4ccccc4C)n3)n2N)cc1`?
Shiga inhibitor: 8; Lassa entry inh: 8%; Cycloheximide cs: -4; MARV entry inh: -1%; Pf growth 48h: -2%

What do the screens show for `CC1=CC(=C(C#N)C#N)c2ccccc2N1C`?
Shiga inhibitor: -7; Lassa entry inh: 6%[46.1 µM]; Cycloheximide cs: -5; Pf growth 96h: 13%; MARV entry inh: 22%[46.1 µM]; Pf growth 48h: 12µM*

Results for COc1ccc(NC(=O)Nc2cccc(OC)c2)cc1 ?
Lassa entry inh: inconclusive; MARV entry inh: 17%

What do the screens show for `Cc1ccc(Nc2ccc(C(=O)N3CCCC3)cn2)c(C)c1`?
Shiga inhibitor: -7; Lassa entry inh: 9%; Cycloheximide cs: -4; Pf growth 96h: inconclusive; MARV entry inh: 18%

How did CC(C)c1ccccc1OCC(O)CN1CCN(S(=O)(=O)c2ccc([N+](=O)[O-])cc2)CC1 (stereo unspecified) do in these assays?
Shiga inhibitor: -2; Lassa entry inh: inconclusive; Cycloheximide cs: -2; Pf growth 96h: 2.6µM*; MARV entry inh: inconclusive; Pf growth 48h: 3.7µM*

How did CCc1ccc(C(=O)NNc2ccccc2F)cc1 do in these assays?
Shiga inhibitor: 71*; Lassa entry inh: inconclusive; Cycloheximide cs: 36*; Pf growth 96h: 69%; MARV entry inh: 4.5µM*; Pf growth 48h: 86%

What do the screens show for `CCc1ccc(OCc2ccccc2C(=O)Nc2ccc3nc(C)cc(N)c3c2)cc1`?
Shiga inhibitor: 35*; Cycloheximide cs: 27

How did CCN1CCN(Cc2ccc(NC(=O)c3ccc(C)c(NC(=O)c4ccc5n[nH]nc5c4)c3)cc2C(F)(F)F)CC1 do in these assays?
Shiga inhibitor: -4; Cycloheximide cs: -4; Pf growth 96h: 28%; Pf growth 48h: 4%

How did CCCc1cc(NCCCn2ccnc2)n2nc(C)c(-c3ccccc3)c2n1 do in these assays?
Shiga inhibitor: -6; Lassa entry inh: -1%; Cycloheximide cs: -7; Pf growth 96h: 0.41µM*; MARV entry inh: inconclusive; Pf growth 48h: inconclusive

How did Fc1ccc(/C=N/NC(=S)Nc2ccc(Cl)cc2)cc1F do in these assays?
Shiga inhibitor: 20; Lassa entry inh: inconclusive; Cycloheximide cs: 22*; Pf growth 96h: 63%; MARV entry inh: inconclusive; Pf growth 48h: 22%

How did O=C1c2ccccc2S(=O)(=O)N1Cc1cc(=O)n2ccsc2n1 do in these assays?
Shiga inhibitor: -2; Lassa entry inh: -6%; Cycloheximide cs: -3; Pf growth 96h: 13µM*; MARV entry inh: 27%; Pf growth 48h: inconclusive

Results for COc1ccc(C2C(C(=O)Nc3ccccc3OC)=C(C)Nc3ncnn32)cc1 (stereo unspecified) ?
Shiga inhibitor: -8; Cycloheximide cs: -5; Pf growth 96h: -49%

Source: PubChem BioAssay (National Center for Advancing Translational Sciences (NCATS))
